Screening results from PubChem BioAssay.
ALDH1A1 inh: inhibitors of human aldehyde dehydrogenase 1A1. P00352. Purified ALDH1A1, NADH fluorescence, propionaldehyde substrate. Potency, µM (doses to about 75.3 µM), for inactives: at the top dose activity, negative = inhibition, most hits filed as inhibitors. hit rate 7.3% among 220,000; active means well fitted inhibition curve with a large enough effect, not every such curve was filed as active; inconclusive means small, poorly fitted or top-dose-only effect, or another doubt; inactive means no such curve, though single readings can be large or run the other way;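 further: potency means the concentration at half of the fitted maximal effect; plate controls were no enzyme wells and a reference inhibitor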
HTT ATP protect: Huntington cell model cytoprotection by ATP luminescence; hit rate 0.14% among 230,000; Potency, µM (top dose mostly 56.4 µM), inactives show cytoprotection (ATP increase), hits mostly activators; PC12 HTT-Q103 induced, cytoprotection, ATP luminescence, 40 h; further: potency means the concentration at half of the fitted maximal effect; % of control where 0% means no effect; nearly all actives have a fitted effect of over 45% in size
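Readout: ATPlite luminescence (ATP level). Model: stable PC12, inducible Htt exon1 Q103-GFP. Inducer: tebufenozide, 100 nM final. Compounds: dose series. No G418 in medium.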
CBFb RUNX1 block: inhibitors of human CBF-beta and RUNX1 interaction; Q01196+Q13951; AlphaScreen CBFb-His/RUNX1-biotin binding, biochemical; Potency, µM (titrated, usually from 59.8 µM), for the others: at the top dose activity, negative = inhibition, most hits filed as inhibitors; 230,000 tested, under 10 active; AID 1477; further: % of control where 0% means no effect
Target sequence (Q01196 whole entry, looked up): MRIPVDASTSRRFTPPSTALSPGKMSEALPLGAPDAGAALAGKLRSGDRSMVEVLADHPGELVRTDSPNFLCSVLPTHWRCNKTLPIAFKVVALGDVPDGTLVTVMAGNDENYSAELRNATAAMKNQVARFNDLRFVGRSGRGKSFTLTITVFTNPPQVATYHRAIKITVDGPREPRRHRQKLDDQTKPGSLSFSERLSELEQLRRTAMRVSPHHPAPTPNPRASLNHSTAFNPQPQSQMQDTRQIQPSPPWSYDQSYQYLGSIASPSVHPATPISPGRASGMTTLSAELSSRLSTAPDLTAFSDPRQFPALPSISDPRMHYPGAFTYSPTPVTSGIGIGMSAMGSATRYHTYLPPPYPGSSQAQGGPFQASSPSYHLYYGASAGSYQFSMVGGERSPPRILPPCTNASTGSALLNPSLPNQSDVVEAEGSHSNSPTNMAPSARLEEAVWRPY
Target sequence (Q13951 whole entry, looked up): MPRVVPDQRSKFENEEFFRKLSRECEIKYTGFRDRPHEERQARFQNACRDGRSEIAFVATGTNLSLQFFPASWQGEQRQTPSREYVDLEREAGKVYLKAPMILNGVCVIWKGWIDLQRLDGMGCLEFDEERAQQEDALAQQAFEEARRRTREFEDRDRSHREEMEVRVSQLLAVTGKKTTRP
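AlphaScreen binding: CBFb-His and RUNX1-biotin (30 nM each) preincubated 20 min, compound added for 15 min, then nickel and streptavidin beads for 90 min, all at room temperature. Disruption of the interaction by any mechanism counts as activity.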
HTT aggregate: mutant huntingtin aggregation inhibition | PC12 HttQ103-GFP aggregates, Acumen cytometry, 40 h | Potency, µM (top dose mostly 46.1 µM), inactives show at the highest dose activity change, negative = inhibition, usual class: inhibitors | hit rate 1.1% among 220,000; further: potency means the concentration at half of the fitted maximal effect; on the % scale 0 is the no-effect control and ±100 the full control effect; nearly all actives have a fitted effect of over 60% in size
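Huntingtin Q103 exon 1–GFP aggregates in induced PC12 cells (100 nM tebufenozide) were quantified by cytometry from lysates, with compounds dosed in titration.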
HPGD block: HPGD (human) dehydrogenase inhibition; P15428; purified HPGD, NADH fluorescence kinetic, PGE2 substrate; Potency, µM, without a hit: at the top dose activity change, negative = inhibition, hits mostly inhibitors; hit rate 4.3% among 150,000; AID 894; active means well fitted inhibition curve with a large enough effect, not every such curve was filed as active; inconclusive means small, poorly fitted or top-dose-only effect, or another doubt; inactive means no such curve, though single readings can be large or run the other way; further: potency means the concentration at half of the fitted maximal effect; on the % scale 0 is the no-effect control and ±100 the full control effect
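20 nM HPGD preincubated 15 min at room temperature with compound in 50 mM Tris-HCl pH 8, 0.01% Tween 20. Started with 1 mM NAD+ and 30 uM prostaglandin E2; NADH fluorescence (360/450 nm) read 5 times over 30-s intervals, last minus first.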
PNC inhibitor: perinucleolar compartment assembly inhibition. PC3M PTB-GFP, PNC prevalence imaging, 16 h; active compounds read low. activity change (PNC), negative = inhibition, % at 10 µM. hit rate 3.1% among 140,000. AID 2417;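 active means readout at or below -70, meaning at least 70% loss of cells showing the perinucleolar compartment, a nuclear body marking cancer cells; inconclusive means readout between -30 and a set limit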;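 further: plate controls were DMSO wells for no effect and camptothecin positive control wells for full effect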
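Read-out is percentage of cells bearing a perinucleolar compartment, from automated 20x imaging of fixed, Hoechst-stained PC3M PTB-GFP cells. Cells were seeded 4 h, then exposed 16 h to compound (23 nl of library stock) in duplicate plates.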
Starred values were filed as active, the others as inactive; ? = inconclusive; . = no result shown; [ ] = another dose, or the depositor's remark. A selection: hits, their analogues and other compounds. The true share with any hit is near 11%. Unless noted, the call rests on the fitted dose curve; in most records, active means well fitted curve in the direction sought with a large enough effect; inconclusive means small, poorly fitted or top-dose-only effect, or another doubt; inactive means no such curve, though single readings can be large; an effect the other way counts as inactive or inconclusive.

SMILES | ALDH1A1 inh | HTT ATP protect | CBFb RUNX1 block | HTT aggregate | HPGD block | PNC inhibitor
N#CCC(=N)N1CCN(c2ccc(Cl)cc2)CC1 | 17.2% | 23.0%[10 µM] | 8.5% | -6.9% | -13.1% | -25.5
COc1ccc(OC)c(C2=Nn3c(nnc3-c3ccccc3C)SC2)c1 | . | . | 12.7% | . | . | .
O=c1c(-c2ccc(Cl)cc2)nc2cnc(N3CCNCC3)nc2n1-c1ccccc1 | ? | -39.6% | . | . | . | .
O=C(O)c1ccc(CS(=O)c2cccc(C(F)(F)F)c2)o1 (configuration not stated) | -4.1% | -13.0%[0.074 µM] | 15.7% | 12.6µM* | -25.9% | -26.2
Cc1ccc(S(=O)(=O)/N=C(\CCl)N2CCOCC2)cc1 | 28.2µM* | . | 1.7% | 29.1% | -16.8% | 24.2
COC(=O)C/C=C\[C@@H](C)[C@@H](/C=N\OC[C@@H](O)[C@H]1O[C@H]2OC(C)(C)O[C@H]2[C@@H]1O)NS(=O)(=O)c1ccc(C)cc1 | -3.0%[13.5 µM] | -2.8%[10 µM] | -1.1%[13.1 µM] | . | . | .
Cn1c(=O)[nH]c(=O)c2c1nc(NCCCn1ccnc1)n2Cc1ccccc1 | -3.7% | 4.1%[10 µM] | 9.2% | 13.0% | -13.1% | -102.3*
C=CCc1cccc(/C=N/NC(=O)CNc2cccc3ccccc23)c1O | ? | -13.3%[10 µM] | 3.3% | 24.7% | -25.3% | -84.1*
CC(C)CN(C(=O)COC(=O)c1ccccc1SCC(=O)NC1CCCCCC1)C1CCS(=O)(=O)C1 (configuration not stated) | -7.6% | 29.3%[10 µM] | 5.4% | -6.7% | -21.5% | 29.7
O=C(Cn1sc2ccccc2c1=O)NC12CC3CC(CC(C3)C1)C2 | 0.0708µM* | -108.9% | -5.8% | 10.7% | 0.316µM* | 18.4
O=C(CC(=O)c1ccccc1)Nc1cc(C(F)(F)F)ccc1Cl | ? | 7.7%[10 µM] | -4.3% | -10.2% | -7.7% | -21.0
CCOC(=O)c1sc(NC(=O)CSc2nnc(Cc3ccccc3)o2)c(C#N)c1C | 0.562µM* | -20.5% | 6.1% | -12.9% | 2µM* | -13.5
C=CCC(Nc1ccco1)c1ccccc1 (configuration not stated) | 22.4µM* | -2.4% | ? | -17.0% | -20.1% | 17.9
N#CCCN1CCN(C(=S)c2ccc(-c3ccc(Cl)c(Cl)c3)o2)CC1 | ? | -26.4%[10 µM] | ? | -31.7% | ? | 4.3
S=C1NCCc2ccccc2C1c1ccccc1Cl (configuration not stated) | 6.1% | 14.2%[10 µM] | -10.4% | 3.1% | -6.9% | 28.3
Cc1nn(C)c(Oc2ccccc2)c1CCNS(=O)(=O)c1ccc(Cl)cc1 | ? | -13.2%[10 µM] | 0.9% | ? | -1.7% | 22.1
COc1cccc([C@@H]2Oc3ccc(OC)cc3C[C@H]2OC(=O)N[C@H](C)C2CCCCC2)c1 | 0.2% | ? | -6.3% | . | -7.5% | .
O=C(Cc1ccc2cccnc2c1)c1ccc(O)cc1O | -1.1% | -35.5% | -5.9% | -1.1% | -23.6% | -4.5
Cc1cc(N2CCCC2)ccc1/C=C1\NC(=S)N(C)C1=O | 4.47µM* | -11.1% | ? | -26.1% | . | .
O=C(C[C@@H](C(=O)O)N1CCOCC1)c1ccccc1 | 5.9%[13.5 µM] | 11.7%[10 µM] | . | . | -2.9% | .
O=C(O)C1Nc2c(O)cc(Cl)c([N+](=O)[O-])c2C2C=CCC12 (configuration not stated) | 12.6µM* | 39.2%[10 µM] | . | -7.2% | . | .
O=C1CCCCCC1C1(O)C(=O)Nc2ccccc21 (configuration not stated) | -0.1% | 8.0%[1.9 µM] | 6.2% | 2.8% | -9.7% | -27.5
Cc1ccc(S(=O)(=O)N2CCN(c3ccnc4cc(Cl)ccc34)CC2)cc1 | ? | -99.2% | -3.4% | 15.8µM* | . | .
Cc1ccc(-c2ccc(/C=C/C(=O)c3ccccc3)o2)cc1 | 3.16µM* | 2.7%[1.9 µM] | -19.9% | ? | 14.1µM* | ?
CCOc1cccc(-c2nnc3sc(-c4ccco4)nn23)c1 | ? | -15.2% | -1.5% | -14.1% | -21.7% | ?
SMILES | ALDH1A1 inh | HTT ATP protect | CBFb RUNX1 block | HTT aggregate | HPGD block | PNC inhibitor
CCCCCC(=O)c1ccc(O)cc1O | 3.4% | -10.5% | 3.0% | 0.141µM* | . | .
CC(C)CNS(=O)(=O)c1ccc(CCC(=O)N2CCN(c3ccc(F)cc3)CC2)cc1 | ? | -15.6% | -1.9% | -26.1% | . | .
CCCCC(=O)Nc1ccc(NC(=O)CC)cc1OC | 2.2% | -4.6%[10 µM] | -10.8% | 1.0% | -10.5% | -83.9*
COc1ccc(/C=N/NC(N)=S)cc1OC(=O)c1cccc2ccccc12 | ? | ? | -22.4% | ? | -15.5% | ?
CCN(CC)S(=O)(=O)c1ccc(NC(=S)NC(=O)C(C)C)cc1 | 28.2µM* | -24.0%[10 µM] | -13.9% | 0.9% | -15.6% | 0.3
CCOc1cc(NC(=S)NCC2CCCO2)c(OCC)cc1NC(=O)c1ccccc1C (configuration not stated) | -2.5% | -46.7% | -8.7% | -20.8% | -2.9% | 44.1
Cn1c(=O)n(Cc2ccccc2F)c(=O)c2c1nc1n2CCN1Cc1ccco1 | 7.94µM* | -29.3% | 5.8% | 4.1% | . | .
O=C(Cc1ccccc1)Nc1ccc(Br)c(Cl)c1 | 15.8µM* | -4.6%[10 µM] | -0.9% | 5.4% | -21.1% | -82.1*
O=C(COC(=O)CC1CC2CCC1C2)NC(=O)NCc1ccco1 (configuration not stated) | 14.1µM* | -69.0%[10 µM] | -9.2% | ? | -23.4% | 17.3
Cn1cnnc1SCC(=O)Nc1ccc(S(=O)(=O)N2CCCC2)cc1 | 3.1% | 17.1% | 3.3% | 10.7% | -0.8% | -23.2
CCNc1ncc2nc(-c3ccc(Cl)cc3)c(=O)n(C3CC3)c2n1 | ? | -49.0% | . | . | ? | .
COc1ccc2nc(NC(=O)Cn3cnc4ccccc4c3=O)sc2c1 | . | -6.6%[10 µM] | 7.2% | -3.5%[9.22 µM] | . | .
Cc1ccc(C(=O)C[n+]2cc(Br)cc(Br)c2)cc1[N+](=O)[O-] | 15.8µM* | . | -0.4% | 32.8% | -5.8% | 16.5
CCOC(=O)C1CCN(C(=O)c2c(C)oc3c2C(=O)c2ccccc2C3=O)CC1 | -10.6% | . | 1.4%[2.36 µM] | -1.1% | -13.5% | 22.1
CCOc1ccc(OCC)c(-c2c(=O)n(OCc3ccccc3Br)c3ccccc3[n+]2[O-])c1 | -7.9% | -11.5% | -11.7% | 0.2% | -16.2% | -9.9
COc1ccc(C2CC(c3ccc(Br)cc3)=NN2C(=O)c2cccnc2)cc1 (configuration not stated) | 2.0% | 14.0%[10 µM] | -7.5% | -27.3% | -12.4% | -23.7
Cc1ccc(C(=O)N/C(=C\c2ccccc2)C(=O)NCCCn2ccnc2)cc1 | -2.2% | -2.4%[10 µM] | -12.8% | -13.6%[9.22 µM] | . | .
O=c1[nH]c2cc3c(cc2cc1CN(CCc1ccccc1)Cc1nnnn1C1CCCC1)OCCO3 | ? | -20.0% | 3.7% | 15.1% | ? | ?
Cc1ccc(-c2onc3ccc(C=O)cc23)cc1 | ? | -11.2% | -11.4% | -4.2%[9.22 µM] | ? | 34.2
COc1cc2nc(C3CCC3)nc(N3CCN(c4ccccn4)CC3)c2cc1OC | 8.91µM* | . | -1.9% | ? | -10.8% | 4.3
COc1cc(/C=C2\C(=O)ON=C2c2ccccc2)cc(Cl)c1O | ? | . | -13.0% | 7.2% | . | .
